Bioassay records deposited in PubChem BioAssay by National Center for Advancing Translational Sciences (NCATS).
Pf growth 48h – P. falciparum growth inhibition at 48 hours (one generation) | P. falciparum luciferase growth in erythrocytes, 48 h | Potency, µM (series often up to 28.7 µM), without a hit: top-dose activity change, negative = inhibition, actives largely listed as inhibitors | 310,000 tested, 5.9% active | AID 504832; note: potency is the fitted concentration of half-maximal effect; % is set by controls: 0 for no effect and ±100 for the full control effect
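Cell-based growth assay: transgenic P. falciparum expressing firefly luciferase, cultured in red cells within RPMI 1640 containing 0.5% w/v Albumax, 24 mM bicarbonate and gentamycin. A drop in luciferase activity indicates inhibition.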
SARS PLP yeast – SARS-CoV PLP inhibition in yeast | AID 485353 | 330,000 tested, 0.19% active | S. cerevisiae expressing SARS-CoV PLpro, growth rescue | Potency, µM (top dose mostly 32.9 µM), without a hit: top-dose activity, positive = growth rescue, hits mostly activators; calls by dose curve; note: potency is the fitted concentration of half-maximal effect; 0% is about no effect; nearly all actives have a fitted effect of over 55% in size
Shiga toxin inh – blocks Shiga toxin action in Vero cells; Vero cells, Shiga toxin protein synthesis inhibition reporter; 290,000 tested, 9.2% active; inhibition, % at 38.7 µM; AID 2315; in the data active = inhibition mostly above about 28%, no sharp cut-off; inactive = mostly below about 43%; note: 0% is about no effect
Pf growth 96h – P. falciparum growth inhibition at 96 hours | P. falciparum luciferase reporter growth, 96 h | AID 504834 | 320,000 tested, 6.9% active | Potency, µM (top dose mostly 28.7 µM), for the others: at the top dose activity change, negative = inhibition, most hits filed as inhibitors; note: potency is the fitted concentration of half-maximal effect; % is set by controls: 0 for no effect and ±100 for the full control effect
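Two parasite generations (96 h, 37 C, 5% CO2) of compound exposure in infected erythrocytes (0.05% parasitemia, 2% hematocrit). Luciferase-reporter P. falciparum; decreased luminescence indicates inhibited growth, aimed at apicoplast-acting delayed death.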
CHX counter – counter-screen for Shiga toxin inhibitors: cycloheximide protein synthesis inhibition; cell reporter, cycloheximide protein synthesis inhibition counterscreen; max response, %; 300,000 tested, 12% active; AID 2314; in the data active = max response mostly above about 13%, no sharp cut-off; inactive = mostly below about 14%; note: read at 38.3 µM for the half of the compounds with a filed dose; 0% is about no effect
AMA1-RON2 inh – AMA1-RON2 (P. falciparum) interaction inhibition; AlphaScreen AMA1-biotinylated RON2 peptide binding; Potency, µM (top dose mostly 58.2 µM), without a hit: top-dose activity change, negative = inhibition, actives largely listed as inhibitors; 360,000 tested, 0.2% active;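 note: potency is the fitted concentration of half-maximal effect; 0% = vehicle wells and -100% = peptide control; nearly all actives have a fitted effect of over 45% in size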
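AMA1 (3D7) with his tag at 25 nM final met compounds first, then biotinylated RON2 peptide at 25 nM; detection used donor plus acceptor beads, 10 µg/mL apiece, read by AlphaScreen after 30 min at room temperature.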
* = called active by the depositor; i = inactive; ? = inconclusive; . = not tested or not shown. Only some compounds are listed: those with a hit (about 19% of all), similar ones and a draw of the others. Unless noted, calls come from the whole dose curve; as a rule, active = well fitted curve in the direction sought with a large enough effect; inconclusive = small, poorly fitted or top-dose-only effect, or another doubt; inactive = no such curve, though single readings can be large; an effect the other way counts as inactive or inconclusive.

SMILES	Pf growth 48h	SARS PLP yeast	Shiga toxin inh	Pf growth 96h	CHX counter	AMA1-RON2 inh
COc1ccc(-c2nnc(N)s2)cc1	57%	-2%	39	.	37*	24%
CCC(/C=C1\Sc2ccc(OC)cc2N1CC)=C\c1sc2ccc(OC)cc2[n+]1CCCS(=O)(=O)[O-]	?	-5%	-5	?	-10	?
O=C(NCc1ccccc1Cl)c1ccc(CSc2nc3ccncc3[nH]2)cc1	12µM*	0%	-5	?	-4	-10%
CC1(C(=O)NS(=O)(=O)c2ccccc2OC(F)(F)F)CCN1C(=O)c1ccco1 (stereo not drawn)	.	.	.	.	.	2%
O=C(NCCOC12CC3CC(CC(C3)C1)C2)c1cccc(Br)c1	9.3µM*	-6%	10	4.1µM*	16	4%
O=c1cc(N2CCCCC2)c(-c2ccccc2)nn1Cc1c(Cl)cccc1Cl	?	0%	-9	10µM*	-2	-1%
CCCCSc1nnc(-c2ccc(OC)cc2)n1C	-3%	-17%	60*	13µM*	65*	-12%
COc1cc(C2Nc3ccccc3C(=O)N2c2ccccc2OC)ccc1O (stereo not drawn)	-2%	-3%	18	?	6	-11%
CCOc1ccc2nc(SCc3ccc(OC)cc3)sc2c1	54%	-3%	35	?	20*	47%
O=C(N/N=C/c1cccnc1)c1cccs1	9%	0%	75*	-15%	38*	21%
CCOc1ccc(N(CC(=O)NC(C)(C)C)C(=O)CCC(=O)Nc2nccs2)cc1	-22%	4%	-7	18%	0	6%
C[C@@H]1C(=O)N(c2ccccc2)[C@@H]1c1ccncc1	.	15%	.	.	.	-4%
COC(=O)c1ccc(Cn2cnc3c(cnn3-c3ccc(F)cc3)c2=O)o1	2%	4%	-16	-19%	-6	5%
Oc1c(Br)cc(Br)cc1/C=N/c1nc2c(s1)CCCC2	.	.	.	.	.	24%
O=C(c1ccccc1)c1cccs1	52%	6%	33	-16%	6	-14%
Cn1c(=O)n(C)c2cc(/C=N/n3cnnc3)ccc21	23%	11%	8	5.9µM*	-1	-7%
Cc1cccc(/N=C/c2ccccn2)n1	.	.	.	.	.	19%
C/C(CC(=O)Nc1ccccn1)=N\NC(=O)Cc1cccc2ccccc12	-9%	-2%	-1	-18%	0	15%
COC(=O)CSc1nc(-c2cccs2)ccc1C#N	76%	-9%	50	?	36*	12%
O=C(O)CC1=C(Nc2ccccc2)C(=O)N(c2ccccc2)C1c1ccc(Br)cc1 (stereo not drawn)	15%	0%	79*	?	25*	19%
CC(C)N(C(=O)COC(=O)Cn1cnc2ccccc21)c1ccccc1	35%	0%	.	13%	.	0%
COC(=O)c1ccc(CSc2n[nH]c(-c3ccccc3)n2)o1	19%	1%	7	-1%	10	13%
O=C(CN1CCCCC1)N/N=C/c1ccccc1Br	14%	6%	21	?	9.1*	-1%
Cn1c(CSc2nc3ccccc3s2)n[nH]c1=S	46%	2%	18	-3%	15*	59%
COc1ccc(C2=NOC(C(=O)NCc3ccco3)C2)cc1 (stereo not drawn)	54%	-7%	72	.	27*	-7%
CCN(CC)S(=O)(=O)c1ccc(OC)c(NC(=O)c2cccc([N+](=O)[O-])c2C)c1	.	.	.	.	.	0%
